Results reported in PubChem BioAssay (NCATS).
Results filed as inconclusive are left out. Values without a mark were called inactive. Calls of active or inactive are those of the source. The call rests on the fitted dose curve; in most records, active means well fitted inhibition curve with a large enough effect; inconclusive means small, poorly fitted or top-dose-only effect, or effect the other way; inactive means flat fitted curve, though single readings scatter.

Experiment: qHTS for Inhibitors of Plasmodium falciparum (GB4) proliferation (AID 504315); further: nearly all actives have a fitted effect of over 50% in size;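 on activity change, negative = inhibition: 0% = DMSO vehicle and -100% = 0.29 µM artemisinin control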
Conditions: P. falciparum GB4 in erythrocytes, SYBR Green DNA, 72 h; series mostly up to 6.7 µM; activity change, negative = inhibition: at the top concentration
Description: Plasmodium falciparum is a virulent malarial parasite that kills 1-2 million people worldwide each year. Malaria not only inflicts tremendous suffering and morbidity on the human population, but has dramatically influenced the course of civilization with profound sociological and economic implications (Shah, S. 2010). Transmitted by mosquitoes, the sporozoite form of the parasite enters the blood stream to infect hepatocytes, where they become merozoites that infect red blood cells (erythrocytes). Within erythrocytes, merozoites begin a […] cycle of growth and division, after which the parasite is released to infect new red blood cells. Gametocytes, which form within erythrocytes as well, circulate in the bloodstream and are ingested by the mosquito, thereby completing the life cycle (see CDC website). To profile malarial lines for differential chemical responses and to identify inhibitors of malarial growth, an assay that measures P. falciparum growth and replication within erythrocytes was employed. This assay uses a DNA binding fluorescent dye (SYBR Green) to detect parasite DNA following cell lysis. Because mature erythrocytes lack DNA, only Plasmodium-derived DNA is detected. The P. falciparum line cp250, derived from a malarial isolate from Cambodia, (Mu, J., et al. 2010) was added to the panel of lines, Dd2, HB3, 7G8 and GB4 in this study. Laboratory of Assay Development and Screening Technology [ADST] and NIH Chemical Genomics Center [NCGC] Boston University, Chemistry Department, Center for Chemical Methodology and Library Development [CMLD-BU] NIH National Institute of Allergy and Infectious Diseases [NIAID]
ADST Assay Protocol Summary: The 1536-well SYBR Green viability assay was based on the method of Bennett et al (2004) and described previously in 1536-well format (Yuan J., et al. 2009). For screening 3 ul culture medium was dispensed into 1536 well black clear bottom plates (Aurora Biotechnologies) using a Multidrop Combi (Thermo Fisher Scientific Inc.), 23 nL compounds in DMSO were added by a pin transfer (Cleveland, P.H. and Koutz, P.J, 2005) using a pin tool-based delivery system (Kalypsys), and 5 ul of erythrocytes infected with P. falciparum one of five lines (cp250, Dd2, HB3, 7G8 or GB4, 0.3% parasitemia, 2.5% hematocrit final concentration) were added. The plates were incubated at 37C in a humidified incubator in 5% CO2 for 72 h, and 2 ul lysis buffer (20 mM Tris HCl, 10 mM EDTA, 0.16% saponin, 1.6% triton X, 10X SYBR Green I (supplied as 10,000X final concentration by Invitrogen) was added to each well. The plates were mixed for 25 sec with gentle shaking and incubated overnight at room temperature in the dark. The following morning, fluorescence intensity at 485(14) nm excitation and 535(25) nm emission wavelengths was measured on an EnVision (Perkin Elmer) plate reader. Plate reads were normalized relative to the control inhibitor (0.29 uM artemisinin) and vehicle (DMSO) wells present on each plate and then corrected by an algorithm using vehicle-only control plates at the beginning and end of the compound plate stack. References Shah, S. (2010). The Fever: how malaria has ruled humankind for 500,000 years. New York, Sarah Crichton Books. CDC web site, http://www.cdc.gov/malaria/about/biology/index.html Mu, J., Myers, R.A., Jiang, H., Liu, S., Ricklefs, S., Waisberg, M., Chotivanich, K., Wilairatana, P., Krudsood, S., White, N.J., et Plasmodium falciparum genome-wide scans for positive selection, recombination hot spots and resistance to antimalarial drugs Nature Genetics 2010, 42, pp 268-271 Bennett TN, Paguio, M., Gligorijevic, B., Seudieu, C., Kosar, A. D., Davidson, E., and Roepe, P. D. Novel, rapid, and inexpensive cell-based quantification of antimalarial drug efficacy Antimicrobial Agents Chemother. 2004, 48(5): pp 1807-10 Yuan J, Johnson RL, Huang RL, Wichterman J, Jiang HY, Hayton K, Fidock DA, Wellems TE, Inglese J, Austin CP, Su XZ. […]
Potency means the concentration at half of the fitted maximal effect.

SMILES | activity change, negative = inhibition | Potency
CCOC(=O)[C@@]1([C@@H](NC(=O)OC)c2cccc(C)c2)CCCC1=O | 3.41% | –
C[C@@H]1CC[C@H]2C(=O)N(Cc3cccc([N+](=O)[O-])c3)C[C@H](O)CN2[C@@H]1c1cccc(Br)c1 | -8.3% | –
C=C(CC(=O)OC)C[C@]1(CC(=O)OC)CC2(CC=C(C)C)C(=O)C(C(=O)c3ccccc3)=C(OC(=O)c3ccc(Br)cc3)C(CC=C(C)C)(C1)C2=O (stereo not given in full) | -3.95% | –
COc1cccc([C@H]2Oc3ccc(OC)cc3C(=NOCC[C@@H]3C=C[C@H](OC(C)=O)[C@@H](COC(C)=O)O3)[C@H]2O)c1 | 10.6% | –
CCN(CC)CCCN1C=C2C(=O)C(C)(OC(=O)C3CCCC3)C(=O)C=C2C=C1c1ccsc1 (stereo not given) | -15.3% | –
COC(=O)CCCC1=CC2=CC(=O)C(C)(OC(=O)c3cccs3)C(=O)C2=CN1C1CCCC1 (stereo not given) | – | inactive
CC(=O)OC[C@H]1O[C@H](CCON=C(C)CCC(=O)OC[C@H]2O[C@H](C#Cc3ccccc3)C=C[C@H]2Oc2ccc(C)cc2)C=C[C@H]1OC(C)=O | 3.11% | –
CCOC(=O)[C@@]1([C@@H](NC(=O)OC)c2ccco2)CCCC1=O | 9.51% | –
COC(=O)c1c(C(=O)OC)c2c3ccccc3cc(C3CC3)n2c1C(=O)OC | 5.04% | –
CCN1C(=O)N[C@@H](c2cccc(C(F)(F)F)c2)[C@H](C(C)=O)[C@H]1C | – | inactive
C[C@H]1Cc2c(-c3ccccc3)nc3c(c2CO1)CN(C(=O)Cc1cccs1)CC3 | – | inactive
COC(=O)N1C(C2CC2)=Cc2ccccc2C1CC(C)=O (stereo not given) | 0.353% | –
COC(=O)[C@@H]1[C@@H](c2ccccc2)NC(=O)N(CCc2cc(OC)c(OC)c(OC)c2)[C@@H]1C | -4.48% | –
CC(C)=NOCc1ccc(-c2cn([C@@H]3COC[C@@H]3O)nn2)cc1 | -0.726% | –
COC(=O)CC=C[C@@H](C)[C@@H](C=NOC[C@H]1O[C@H](c2ccccc2)C=C[C@H]1Oc1ccc(OC)cc1)N[S+](=O)([O-])c1ccc(C)cc1 | -11.4% | –
COC(=O)CC=C[C@@H](C)[C@H](NC(=O)OC)c1ccccc1Br | 1.52% | –
COc1ccc(-c2nc3c(c4c2C[C@H](c2ccccc2)OC4)CN(C(=O)C2CC2)CC3)c(C)c1 | – | inactive
C[C@H](ON=C1[C@H]2CCn3c(=O)n(-c4ccccc4)c(=O)n3[C@@H]2[C@H](O)[C@@H]2O[C@H]12)c1cn([C@H](CO)Cc2ccccc2)nn1 | -0.475% | –
CCOC(=O)CN1C(=O)N[C@@H](CCc2ccccc2)[C@H](C(=O)OC)[C@H]1C | – | inactive
COc1ccc(-c2nc(-c3ccccc3)oc2Nc2ccccc2C)cc1 | – | inactive

SMILES | activity change, negative = inhibition | Potency
COC(=O)C1=C(C(=O)OC)[C@@H]2N(CC=C(C)C)c3ccccc3[C@@]23CCC(=O)N(Cc2cccc(C(F)(F)F)c2)C3=N1 | – | 849 nM (active)
CCCCCCCc1cc2ccccc2c2c(C(=O)OC)c(C(=O)OC)c(C(=O)OC)n12 | 0.423% | –
C[C@@H]1CC[C@H]2C(=O)O[C@H](CN=[N+]=[N-])CN2[C@@H]1c1ccc(Br)cc1 | 7.36% | –
C=CC[C@@](C(C)=O)(C(=O)OC)[C@@H](NC(=O)OC)c1ccccc1 | 8.46% | –
CC1(OC(=O)c2cccs2)C(=O)C=C2C=C3CCCN3C=C2C1=O (stereo not given) | – | inactive
CCN1C(=O)N(S(=O)(=O)c2ccc(C)cc2)C(c2ccccc2)C(C(=O)OC)=C1C (stereo not given) | 4.69% | –
CO[C@H](c1ccccc1Br)[C@H](C)C=CCCO | 4.58% | –
CCN1C(=O)NC(c2cccs2)C(C(C)=O)=C1C (stereo not given) | 3.3% | –
COc1cccc2c1[C@H](C=Cc1ccccc1)[C@@H]([C@H](O)CN=[N+]=[N-])OC2 | -16.4% | –
C#CCN1C(=O)[C@]2(OCCC=C[C@H]2C)c2ccccc21 | 1.74% | –
COc1ccc(COC(=O)NN=C2C[C@@H](O)[C@@H](O)[C@@H]3[C@H]4C(=O)N(C5CCCCC5)C(=O)[C@@H]4CC[C@H]23)cc1 | 6.02% | –
COC(=O)C1=C(C(=O)OC)[C@@H]2N(Cc3ccccc3)c3ccccc3[C@@]23C[C@@H](C(=O)OC)N(C(=O)Nc2ccc(C(F)(F)F)cc2)C3=N1 | 7.03% | –
COC(=O)CCCC1=CC2=C(c3ccccc3)C(=O)C(C)(OC(=O)C3CCCC3)C(=O)C2=CN1Cc1ccc(OC)cc1 (stereo not given) | – | inactive
COC(=O)C1=C(C(=O)OC)[C@@H]2Nc3ccccc3[C@@]23C[C@@H](C(=O)OC)N(C(=O)NCCBr)C3=N1 | -13.2% | –
CCc1cc2c(nc1CC)CCN(CCC(C)=NO[C@@H]1O[C@H](COC(C)=O)[C@@H](OC(C)=O)[C@H](OC(C)=O)[C@@H]1OC(C)=O)C2 | -4.6% | –
COc1ccc2c(c1)CO[C@H]([C@H](O)CO)[C@H]2C=CC#Cc1ccc(C(C)(C)C)cc1 | -1.74% | –
COC(=O)[C@H](COC(C)(C)C)NC(=O)O[C@H]1C(=O)c2ccc(OC)cc2O[C@@H]1c1ccc2c(c1)OCO2 | 9.15% | –
COc1ccc2c(c1)C(=O)[C@@H](OC(=O)NS(=O)(=O)c1ccc(F)cc1)[C@H](c1ccc(OC)c(Br)c1)O2 | -3.34% | –
CCN1C(=O)NC(CCc2ccccc2)C(C(=O)OC)=C1C (stereo not given) | 2.95% | –
C[C@@H]1C=CCCO[C@]12C(=O)N(Cc1ccc(F)cc1)c1cccc(Br)c12 | -7.27% | –
